High-throughput results from PubChem BioAssay.
Compounds with a hit are over-represented: about 4.2% of the library has one in this group of screens.
V-ATPase pHluor: regulators of yeast V-ATPase proton pumping, primary screen, pHLuorin cytosolic pH fluorescence; S. cerevisiae; response, % at 10 µM; hit rate 0.37% among 350,000; AID 504577, 2011; in the data active = response mostly above about 7.3%, no sharp cut-off; inactive = mostly below about 5.4%; note: actives read high
tim23-1 inh: growth inhibitors of tim23-1 mutant yeast, primary screen, luminescence, uHTS | S. cerevisiae tim23-1 growth, BacTiter-Glo luminescence, 24 h | inhibition, % at 20 µM | hit rate 1.3% among 330,000 | AID 463212, 2010;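 active = growth inhibition of the mutant yeast at or above 50%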;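 note: temperature-sensitive mutant grown at 25 °C; plate controls were DMSO-treated mutant yeast for no effect and medium wells lacking yeast for full effect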
tim10-1 inh: growth inhibitors of tim10-1 mutant yeast, primary screen, luminescence, uHTS | AID 463190, 2010 | hit rate 2.2% among 330,000 | S. cerevisiae tim10-1 ts strain growth, BacTiter-Glo, 24 h | inhibition, % at 20 µM;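 active = inhibition of at least 40%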;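 note: mutant grown at 25 °C; 0% = DMSO wells with yeast and 100% = wells holding no yeast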
NALP3 yeast inh: NALP3 inflammasome inhibitors in reconstituted yeast, primary screen, luminescence, uHTS | Yeast reconstituted NLRP3/ASC/caspase-1, beta-gal luminescence, 24 h | AID 2825, 2010 | hit rate 0.39% among 330,000 | inhibition, % at 10 µM;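 active = inhibition of 50% or more; inactive = inhibition below 50%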;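 note: plate controls were induced DMSO wells for no effect and uninduced yeast grown without galactose for full effect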
TIM10 inh: growth inhibitors of isogenic TIM10 control yeast, primary screen, counter-screen for tim10-1 yeast inhibitor project, luminescence, uHTS; inhibition, % at 10 µM; AID 463195, 2010; S. cerevisiae TIM10 strain growth, BacTiter-Glo luminescence, 24 h; hit rate 1.4% among 330,000;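 active = inhibition of 40% or more at the single tested concentration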;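 note: wild-type TIM10 isogenic control strain grown at permissive 25 °C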
NALP1 inh: NALP1 inflammasome inhibitors in reconstituted yeast, colorimetric, S. cerevisiae, triplicate retest. hit rate 0.61% among 280,000. S. cerevisiae NALP1/ASC/caspase-1 growth, X-gal OD620, 72 h. AID 2071, 2009. inhibition, % at 10 µM; in the data active = inhibition mostly above about 24%, no sharp cut-off; inactive = mostly below about 32%
NALP3 confirm: NALP3 inhibitors retested in yeast, confirmation, luminescence, single concentration | shares compounds with NALP3 yeast inh | yeast expressing human NALP3 | inhibition, % at 10 µM | hit rate 81% among 1,300 | AID 435006, 2010; in the data active = inhibition above about 48%
Casp1 ASC ctr: CASP1-PYCARD signaling inhibition in yeast, confirmatory test, counterassay for NLRP3 inhibitor program, one-dose; AID 488784, 2010; inhibition, % at 10 µM; hit rate 66% among 1,000; shares compounds with NALP3 yeast inh; yeast expressing Caspase-1-ASC, luminescence counter screen
NALP3 retest: NALP3 inhibitors in yeast, repeat test, confirmation, luminescence, single concentration, retest; shares compounds with NALP3 yeast inh; yeast expressing human NALP3, luminescence read-out; inhibition, % at 10 µM; hit rate 53% among 1,000; AID 488794, 2010
tim10-1 confirm: growth inhibitors of tim10-1 mutant yeast, confirmation, single concentration, luminescence, S. cerevisiae; shares compounds with tim10-1 inh; S. cerevisiae tim10-1 ts strain growth, BacTiter-Glo, 24 h; inhibition, % at 20 µM; hit rate 56% among 7,400; AID 463213, 2010;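 active = inhibition of yeast growth at or above a set limit in either of two repeat tests at 20 µM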;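 note: tim10-1 mutant grown at permissive 25 °C to find synthetic lethal compounds; 0% = DMSO yeast wells and 100% = medium wells without yeast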
TIM10 conf: growth inhibitors of wild-type TIM10 yeast, confirmation, counter-screen for tim10-1 synthetic lethality project, single concentration, luminescence, S. cerevisiae; inhibition, % at 10 µM; S. cerevisiae tim10 strain growth, BacTiter-Glo luminescence, 24 h; shares compounds with TIM10 inh; hit rate 63% among 4,600;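 active = inhibition of yeast growth at or above a set limit in either of two replicates at 10 µM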;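 note: this counterscreen used the strain with wild-type TIM10; 0% = yeast with DMSO and 100% = medium wells lacking yeast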
An asterisk follows results filed as active; / = no result given; + = active, no number. Cut-off read from the data, not from the text of the source, unless noted: active = inhibition above about 50%; inactive = the rest.

SMILES	V-ATPase pHluor	tim23-1 inh	tim10-1 inh	NALP3 yeast inh	TIM10 inh	NALP1 inh	NALP3 confirm	Casp1 ASC ctr	NALP3 retest	TIM10 conf	others
O=C(O)COc1ccc(/C=N/n2cnc3scc(-c4cccs4)c3c2=O)cc1	-2	/	/	/	/	26	/	/	/	/
O=C(O)C1CCCCC1C(=O)Nc1ccc(S(=O)(=O)N2CCCC2)cc1 (centres undefined)	1	15	15	9	-2	7	/	/	/	/
COP(=O)(OC)C(NC(=O)Nc1ccccc1)c1ccccc1 (centres undefined)	4	7	-9	-4	-19	-1	/	/	/	/
COc1cc(/C=C(\C#N)C(=O)NCC2CCCO2)ccc1OC(C)C (centres undefined)	-3	33	31	4	11	-25	/	/	/	/
COc1ccc(-n2cc(-c3ccccc3)c3c(=O)[nH]cnc32)cc1	-7	46	34	-104	51*	15	-17	/	/	46*
Cc1noc(/C=C/c2cccnc2)c1[N+](=O)[O-]	2	44	55*	80*	57*	28	87*	85*	54*	75*	tim10-1 confirm=57*
Cc1ccc(NC(=O)C(=O)NCCCN2CC(C(=O)O)CC2=O)cc1 (centres undefined)	-1	-7	7	2	-17	12	/	/	/	/
CC(C)n1c(-c2ccco2)csc1=Nc1cccnc1	-2	35	49*	53*	18	9	11	/	/	/	tim10-1 confirm=32*
Cc1ccc(-c2nc(SC(C)C(=O)N3CCOCC3)n[nH]2)cc1 (centres undefined)	-3	1	-26	8	2	11	/	/	/	/
O=C(Nc1cccc(Cl)c1)c1cnn2cccnc12	0	45	23	53*	52*	3	79*	43	56*	35*
CC12CCC(=O)CC1CCC1C2CCC2(C)C1CCC2(O)C(=O)CO (centres undefined)	-3	/	/	/	/	/	/	/	/	/
c1ccc2[nH]c(CSc3nc4ccccc4s3)nc2c1	2	23	33	59*	68*	6	75*	55*	61*	59*
CCN(CC)CCCN(C(=O)c1ccco1)c1nc(-c2ccc(Cl)cc2)cs1	1	17	41*	51*	15	22	54*	46	38	/	tim10-1 confirm=23
COc1ccc(-c2cn3c4c(sc3n2)CCCC4)cc1	-1	38	41*	52*	32	0	61*	49	45	/	tim10-1 confirm=11
CC1CCN(C2=C(NS(=O)(=O)c3ccccc3)C(=O)c3ccccc3C2=O)CC1	2	37	11	15	2	/	/	/	/	/
Cc1ccc(C(=O)NNC(=S)NC(=O)c2ccc(Cl)cc2)cc1	4	36	38	71*	48*	-4	78*	74*	72*	31*
COc1cccc(CNC(=O)Cn2ccc3cc(S(=O)(=O)N4CCCCCC4)ccc32)c1	4	6	12	7	8	4	/	/	/	/
COC(=O)C1=C(C)N(Cc2ccco2)C(=O)/C1=C\c1ccc(N(C)C)cc1	2	4	11	4	9	14	/	/	/	/
Cc1cc(Br)cc2c(C(=O)NCC3CCCO3)cc(-c3cccs3)nc12 (centres undefined)	-3	17	31	16	7	24	/	/	/	/
N#C/C(=C\c1cc(Cl)ccc1O)C(=O)NC1CCCCC1	-2	31	27	20	22	-5	/	/	/	/
COc1ccccc1OCCCc1c(C)n[nH]c1C	5	-50	21	51*	52*	43*	88*	95*	81*	51*
